Results filed as inconclusive are left out. Active and inactive are the calls of the source. The call rests on the fitted dose curve; in most records, active means well fitted curve in the direction sought with a large enough effect; inconclusive means small, poorly fitted or top-dose-only effect, or another doubt; inactive means no such curve, though single readings can be large; an effect the other way counts as inactive or inconclusive.
Tests used:
[1] = Quantitative High-Throughput drug screen in 47 multiple myeloma cell lines against the NCATS MIPE library collection: JIM3_ECACC cell viability assay (AID 1918963; further: nearly all actives have a fitted effect of over 35% in size)
How it was run: (§1)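 Steps: seed 500 cells per well; pin-transfer MIPE 4.0 library; incubate 48 h at 37C, 5% CO2, humidified; add CellTiter-Glo, 5 min room temperature; read luminescence.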

[2] = Quantitative High-Throughput drug screen in 47 multiple myeloma cell lines against the NCATS MIPE library collection: JIM1_ECACC cell viability assay (AID 1918964)
How it was run: (§2)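 Inhibition of cell viability is measured here. Each line was plated at 500 cells per well, treated with MIPE 4.0 drugs, kept 48 hours at 37C, then assayed for ATP content by CellTiter-Glo luminescence.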

[3] = Quantitative High-Throughput drug screen in 47 multiple myeloma cell lines against the NCATS MIPE library collection: JJN3_DSMZ cell viability assay (AID 1918966; further: nearly all actives have a fitted effect of over 50% in size)
How it was run: as §2

[4] = Quantitative High-Throughput drug screen in 47 multiple myeloma cell lines against the NCATS MIPE library collection: H1112_PLB cell viability assay (AID 1918967; further: nearly all actives have a fitted effect of over 30% in size)
How it was run: as §2

[5] = Quantitative High-Throughput drug screen in 47 multiple myeloma cell lines against the NCATS MIPE library collection: Karpas25_ECACC cell viability assay (AID 1918968; further: nearly all actives have a fitted effect of over 35% in size)
How it was run: as §2

[6] = Quantitative High-Throughput drug screen in 47 multiple myeloma cell lines against the NCATS MIPE library collection: KMS27_JCRB cell viability assay (AID 1918970); further: nearly all actives have a fitted effect of over 30% in size
How it was run: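 KMS27_JCRB myeloma cells, 500 per well, exposed 48 h at 37 C, 5% CO2 to MIPE 4.0 compounds. Viability from ATP by CellTiter-Glo luminescence, normalized to DMSO (100%) and medium-only (0%) wells.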

[7] = Quantitative High-Throughput drug screen in 47 multiple myeloma cell lines against the NCATS MIPE library collection: INA6_PLB cell viability assay (AID 1918965; further: nearly all actives have a fitted effect of over 55% in size)
How it was run: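 CellTiter-Glo luminescence (ATP) after 48 h compound exposure, 37C/5% CO2; 500 cells/well; MIPE 4.0 approved/investigational drugs pinned in; DMSO = 100%, media only = 0% viability.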

[8] = Quantitative High-Throughput drug screen in 47 multiple myeloma cell lines against the NCATS MIPE library collection: KHM11_PLB cell viability assay (AID 1918962); further: nearly all actives have a fitted effect of over 35% in size
How it was run: as §1

[9] = Quantitative High-Throughput drug screen in 47 multiple myeloma cell lines against the NCATS MIPE library collection: KMS12BM_JCRB cell viability assay (AID 1918971); further: nearly all actives have a fitted effect of over 35% in size
How it was run: as §1
Potency means the concentration at half of the fitted maximal effect.

| SMILES | Potency [1] | Potency [2] | Potency [3] | Potency [4] | Potency [5] | Potency [6] | Potency [7] | Potency [8] | Potency [9] |
| --- | --- | --- | --- | --- | --- | --- | --- | --- | --- |
| Cc1ccc(CN2CCNCC2)cc1NC(=O)CNc1ccc(F)c(F)c1 | inactive | inactive | inactive | inactive | 5.9 µM (active) | inactive |  |  |  |
| C=CC(=O)Nc1cccc(Oc2nc(Nc3ccc(N4CCN(C)CC4)cc3OC)ncc2Cl)c1 | 0.118 µM (active) |  | 20.9 µM (active) |  |  |  | 0.469 µM (active) |  |  |
| CC(C)Nc1cc(C(F)(F)F)cc2nc(NC(=O)c3cccnc3)nn12 | inactive | inactive |  | inactive | inactive |  |  |  |  |
| CC[C@@H]1C(=O)N(C)c2cnc(Nc3ccc(C(=O)NC4CCC(N5CCN(CC6CC6)CC5)CC4)cc3OC)nc2N1C(C)C (some centres undefined) |  |  | 2.64 µM (active) |  | 5.26 µM (active) |  | 0.187 µM (active) | 8.33 µM (active) | 0.0743 µM (active) |
| CC1(C)CCC(c2ccc(Cl)cc2)=C(CN2CCN(c3ccc(C(=O)NS(=O)(=O)c4ccc(N[C@H](CCN5CCOCC5)CSc5ccccc5)c(S(=O)(=O)C(F)(F)F)c4)cc3)CC2)C1 |  |  | 9.35 µM (active) | 0.0833 µM (active) | 0.833 µM (active) | 0.0148 µM (active) | 5.9 µM (active) | 6.62 µM (active) | 0.332 µM (active) |
| Cc1cn2cc(C(=O)N(C)CCO)cc(N[C@@H]3CCOc4cccc(C)c43)c2n1 | inactive |  |  |  |  |  |  |  |  |
| Nc1ccc(C(=O)c2cc3c(ccc4ccccc43)[nH]2)cc1 | 2.64 µM (active) |  | 7.43 µM (active) |  | 3.72 µM (active) |  | 2.64 µM (active) |  |  |
| COc1ccc2c(c1)CC[C@@H](CN(C)CC(=O)O)[C@H]2c1ccccc1 |  |  | 10.5 µM (active) |  |  |  | 2.96 µM (active) | 0.662 µM (active) | 2.09 µM (active) |
| Cc1cc(Nc2cc(CN3CCOCC3)c3nc(C)c(Cc4ccc(Cl)cc4F)n3n2)n[nH]1 | 4.69 µM (active) |  | 18.7 µM (active) | 23.5 µM (active) | 20.9 µM (active) |  | 2.35 µM (active) |  | 5.26 µM (active) |
| CCCNC(=O)Nc1ccc(Oc2ncnc3cc(OC)c(OC)cc23)cc1Cl | inactive |  | inactive | inactive | inactive | inactive | inactive |  | 18.7 µM (active) |
| Cc1nc2cnc3ccc(C#Cc4cccnc4)cc3c2n1-c1ccc(C(C)(C)C#N)cc1 | 0.148 µM (active) |  | 0.935 µM (active) | 0.166 µM (active) |  |  | 0.0833 µM (active) |  |  |
| O=C(O)CCCc1c[nH]c2ccccc12 | inactive |  |  | inactive | inactive | inactive | inactive |  |  |
| O=C(C=Cc1c(C(=O)O)[nH]c2cc(Cl)cc(Cl)c12)Nc1ccccc1 | inactive | inactive | inactive | inactive |  | inactive | inactive |  | inactive |
| Cn1cncc1[C@@](N)(c1ccc(Cl)cc1)c1ccc2c(c1)c(-c1cccc(Cl)c1)cc(=O)n2C | 16.6 µM (active) | 0.935 µM (active) |  |  | 4.18 µM (active) | 7.43 µM (active) | 4.69 µM (active) |  | 14.8 µM (active) |
| CN1c2cc(O)c(N=NC(N)=O)cc2CC1S(=O)(=O)O (centres undefined) | inactive | inactive |  |  | inactive |  | inactive |  | inactive |
| CC(C)CC(=O)Nc1n[nH]c2c1CN(C(=O)C1CCN(C)CC1)C2(C)C |  |  | 2.09 µM (active) | 3.32 µM (active) | 1.87 µM (active) |  | 0.296 µM (active) | 1.18 µM (active) | 1.66 µM (active) |
| CC[C@@H]1C(=O)N(C)c2cnc(Nc3ccc(C(=O)NC4CCN(C)CC4)cc3OC)nc2N1C1CCCC1 | 0.0235 µM (active) |  | 7.43 µM (active) |  | 4.69 µM (active) |  | 0.0833 µM (active) |  |  |
| Cn1c(=O)n(-c2ccc(C(C)(C)C#N)cc2)c2c3cc(-c4cnc5ccccc5c4)ccc3ncc21 | 0.132 µM (active) | 0.0209 µM (active) | 0.148 µM (active) |  | 0.0105 µM (active) |  | 0.0166 µM (active) |  |  |
| COc1cc(OC2CCN(C)CC2)ccc1Nc1ncc2c(n1)n(C1CCCC1)c(=O)n2C |  |  |  | 14.8 µM (active) | 6.62 µM (active) | 20.9 µM (active) | 3.72 µM (active) | 6.62 µM (active) | 9.35 µM (active) |
| CN(C)CCCN=c1c2ccccc2n(C)c2[nH]c(=O)n(C)c(=O)c12 |  |  | 16.6 µM (active) | 16.6 µM (active) |  |  | 3.72 µM (active) | 5.26 µM (active) | 4.18 µM (active) |
| Cc1cnc(Nc2ccc(F)cc2Cl)nc1-c1c[nH]c(C(=O)N[C@H](CO)c2cccc(Cl)c2)c1 |  |  |  | 16.6 µM (active) |  | 6.62 µM (active) | 9.35 µM (active) | 0.526 µM (active) | 23.5 µM (active) |
| Cc1c(Cn2c(C)nc3c(C(=O)O)cc(N4CCOCC4)cc32)cccc1C(F)(F)F | 9.35 µM (active) |  |  |  |  |  | 16.6 µM (active) |  |  |
| CCn1nnc2c(N3CCOCC3)nc(-c3ccc(NC(=O)Nc4ccc(C(=O)N5CCN(C)CC5)cc4)cc3)nc21 |  |  | 0.0187 µM (active) |  | 0.0083 µM (active) |  | 0.0053 µM (active) | 0.0059 µM (active) | 0.0059 µM (active) |
| Cc1cc(Nc2cc(N3CCN(C)CC3)nc(C=Cc3ccccc3)n2)n[nH]1 | 7.62 µM (active) | 4.81 µM (active) | 30.3 µM (active) | 38.2 µM (active) | 8.55 µM (active) | 15.2 µM (active) | 3.4 µM (active) |  | 48.1 µM (active) |
| CC1(C)CC(=O)c2c(C(F)(F)F)nn(-c3ccc(C(N)=O)c(NC4CCC(OC(=O)CN)CC4)c3)c2C1 (centres undefined) | 0.148 µM (active) | 0.132 µM (active) | 0.132 µM (active) |  |  | 0.0743 µM (active) | 0.118 µM (active) |  | 0.187 µM (active) |
| C=CC(=O)Nc1cc2c(Nc3ccc(F)c(Cl)c3)ncnc2cc1OCCCN1CCOCC1 |  |  | 16.6 µM (active) | 4.69 µM (active) | 2.64 µM (active) |  | 0.833 µM (active) | inactive | 14.8 µM (active) |
| c1cc(-c2cnn3cc(-c4ccc(OCCN5CCCCC5)cc4)cnc23)ccn1 |  |  | 8.33 µM (active) | 2.96 µM (active) | 2.96 µM (active) | inactive | 1.87 µM (active) | 1.48 µM (active) | 16.6 µM (active) |

From PubChem BioAssay (NCATS)
